Results reported in PubChem BioAssay (Tox21).
Inconclusive results are not listed. Calls of active or inactive are those of the source. Unless noted, the call rests on the fitted dose curve; in most records, active means well fitted curve in the direction sought with a large enough effect in the repeat runs; inconclusive means weak or mixed curves; inactive means no such curve, though single readings can be large; an effect the other way counts as inactive or inconclusive.

Key:
[1] = molecular target: Estrogen receptor (Homo sapiens) (UniProt P03372); experiment: qHTS assay to identify small molecule agonists of the estrogen receptor alpha (ER-alpha) signaling pathway in the presence of an antagonist (AID 1259383; calls by dose curve; further: top concentration of the series differs between compounds; nearly all actives have a fitted effect of over 15% in size)
How it was run: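 ER-alpha agonism measured under antagonist challenge: 10.0nM ICI-182,780 (final) plus compound, 15 concentrations, 22hr, VM7Luc4E2 ERE-luciferase cells. Read by luminescence.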

[2] = qHTS assay to identify small molecule agonists or antagonists of the thyroid stimulating hormone receptor (TSHR) signaling pathway - wild type cell line counter screen (AID 1259384; calls by dose curve)
How it was run: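 Counter screen in untransfected Hek293: compounds (15-point titration, triplicate) plus phosphodiesterase inhibitor Ro20-1724 added after 18 h plating; 30 min RT. Intracellular cAMP via competitive d2/cryptate immunoassay, 1 h incubation.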

[3] = molecular target: Thyrotropin receptor (Homo sapiens) (UniProt P16473); experiment: qHTS assay to identify small molecule antagonists of the thyroid stimulating hormone receptor (TSHR) signaling pathway (AID 1259385; calls by dose curve; further: nearly all actives have a fitted effect of over 20% in size)
How it was run: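 Antagonist mode: compound-treated TSHR-expressing HEK293 cells were stimulated with 1.5 ng/mL TSH (final) in presence of Ro20-1724 for 30 min at RT. HTRF cAMP detection after 1 h; each compound tested at 15 concentrations, triplicate.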

[4] = qHTS assay to identify small molecule agonists of the estrogen receptor alpha (ER-alpha) signaling pathway in the presence of an antagonist - cell viability counter screen (AID 1259386);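 further: series mostly up to about 92 µM; cells exposed to compounds for 22 h at 37 °C before the viability read; nearly all actives have a fitted effect of over 30% in size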
How it was run: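 Steps: 5-day stripped-FBS culture; seed and incubate 24hr; add ICI-182,780 (10.0nM final); pin 15-point compound titration; incubate 22hr at 37C; add CellTiter-Fluor at 21hr; read fluorescence.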

[5] = molecular target: Progesterone receptor (Homo sapiens) (UniProt P06401); experiment: qHTS assay to identify small molecule agonists of the progesterone receptor (PR) signaling pathway (AID 1346784; calls by dose curve; further: nearly all actives have a fitted effect of over 30% in size)
How it was run: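 HEK 293T PR-UAS-bla reporter cells, 2% charcoal-stripped FBS; 6 hr settle at 37C/5% CO2, compound (DMSO) 16 hr, LiveBLAzer B/G FRET substrate 2 hr RT, fluorescence intensity read.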

[6] = qHTS assay to identify small molecule antagonists of the progesterone receptor (PR) signaling pathway - cell viability counter screen (AID 1346798); further: series mostly up to about 92 µM; nearly all actives have a fitted effect of over 50% in size
How it was run: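 Luminescence readout (CellTiter-Glo, 30 min, RT) of viability in PR-UAS-bla HEK293T cells exposed to compound and R5020 agonist for 16 hr at 37C, 5% CO2; run in the same wells as the beta-lactamase reporter read.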

[7] = qHTS assay to identify small molecule antagonists of the TGF-beta/Smad signaling pathway - cell viability counter screen (AID 1346824); further: nearly all actives have a fitted effect of over 50% in size
How it was run: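 Cytotoxicity counter-screen run in the same wells as the beta-lactamase Smad reporter read: CellTiter-Glo luminescence after 30 min at room temperature. HEK 293T SBE-bla cells had 5 hr compound exposure at 37 C with TGF-beta1 (0.25 ng/mL stock).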

[8] = molecular target: Thyrotropin-releasing hormone receptor (Homo sapiens) (UniProt P34981); experiment: qHTS assay to identify small molecule antagonists of the thyrotropin-releasing hormone receptor (TRHR) signaling pathway (AID 1346877; active means well fitted inhibition curve with a large enough effect in the repeat runs, not every such curve was filed as active; further: series mostly up to about 51 µM)
How it was run: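 Human TRHR in HEK293 cells; inhibition of the intracellular calcium rise triggered by 1 nM TRH was followed by fluorescence over 3 min. Compounds were run at 15 concentrations, three replicates each.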

[9] = molecular target: Thyrotropin-releasing hormone receptor (Homo sapiens) (UniProt P34981); experiment: qHTS assay to identify small molecule agonists of the thyrotropin-releasing hormone receptor (TRHR) signaling pathway (AID 1346891; calls by dose curve;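 further: HEK293 cells expressing TRHR with calcium dye readout; series mostly up to about 58 µM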)
How it was run: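 HEK293/TRHR cells, 1500 per well, 18 h 37 °C; Ca dye 2 h 37 °C; pin-tool compound addition (agonist mode); kinetic fluorescence 3 min, 1 s reads; 15 concentrations, triplicate.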

[10] = Human pregnane X receptor (PXR) small molecule agonists, qHTS cell viability counter screen (AID 1346977); further: nearly all actives have a fitted effect of over 50% in size
How it was run: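 Fluorescence read-out (CellTiter-Fluor) of viability in PXR-Luc HepG2 cells, multiplexed with the luciferase agonist read. Compounds in DMSO added after 5hr plating; 24hr total exposure at 37C, 5% CO2.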

[11] = Caspase-3/7 induction in HepG2 cells by small molecules, qHTS assay (AID 1346978); further: nearly all actives have a fitted effect of over 15% in size
How it was run: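 Caspase-3/7 induction was measured by Caspase-Glo 3/7 luminescence (30 min, room temperature) after a 17 hr compound exposure of wild-type HepG2 cells seeded at 2,000 per well and pre-incubated 5 hr.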

[12] = Caspase-3/7 induction in CHO-K1 cells by small molecules, qHTS cell viability counter screen (AID 1346979); further: nearly all actives have a fitted effect of over 35% in size
How it was run: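 CHO-K1 wt, 1,500 cells/well; 5hr pre-incubation 37C/5% CO2; compound pin transfer (DMSO); 16hr exposure; CellTiter-Fluor added, 1hr, fluorescence read.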

[13] = Caspase-3/7 induction in CHO-K1 cells by small molecules, qHTS assay (AID 1346980); further: nearly all actives have a fitted effect of over 15% in size
How it was run: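 Luminescent Caspase-Glo 3/7 read (30min, room temperature) quantified apoptosis induction. Cells were wild-type CHO-K1, treated with compound for 17hr at 37 C and 5% CO2.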

[14] = Caspase-3/7 induction in HepG2 cells by small molecules, qHTS cell viability counter screen (AID 1346981); further: series mostly up to about 92 µM; nearly all actives have a fitted effect of over 30% in size
How it was run: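 The parent HepG2 line is plated at 2,000 cells per well and rested 5 hr before compound pinning from DMSO stocks. Following a 16-hr treatment at 37 C, a fluorogenic live-cell substrate (CellTiter-Fluor) reports viability after 1 hr.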

[15] = molecular target: Nuclear receptor subfamily 1 group I member 2 (Homo sapiens) (UniProt O75469); experiment: Human pregnane X receptor (PXR) small molecule agonists, qHTS assay (AID 1346982); further: nearly all actives have a fitted effect of over 35% in size
How it was run: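 After plating in 5% charcoal-stripped FBS and a 5 hr rest, PXR-Luc HepG2 cells received compounds in DMSO. Following 24 hr at 37 C, ONE-Glo was added and light output read.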

[16] = qHTS assay to identify small molecule agonists of the progesterone receptor (PR) signaling pathway - cell viability counter screen (AID 1346799; calls by dose curve; further: nearly all actives have a fitted effect of over 45% in size)
How it was run: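 HEK293T PR-UAS-bla, 3,000 cells/well, 2% charcoal-stripped FBS; 6 h settle, compound 16 h at 37C/5% CO2; LiveBLAzer 2 h RT, then CellTiter-Glo 30 min RT, luminescence read.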

[17] = qHTS assay to identify small molecule agonists of the TGF-beta/Smad signaling pathway - cell viability counter screen (AID 1346829); further: top concentration of the series differs between compounds; nearly all actives have a fitted effect of over 45% in size
How it was run: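 CellTiter-Glo luminescence readout; SBE-bla HEK 293T cells, overnight plating, compound 5 hr at 37 C/5% CO2, then bla substrate 2 hr RT, then CellTiter-Glo 30 min RT.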

[18] = qHTS assay to identify small molecule agonists of the TGF-beta/Smad signaling pathway (AID 1346859; active means well fitted activation curve with a large enough effect in the signal ratio in the repeat runs, not every such curve was filed as active; the % refers to the signal ratio; further: series mostly up to about 77 µM)
How it was run: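 Read-out: fluorescence at 460 and 530 nm (405 nm excitation) after a 2 hr room-temperature incubation with beta-lactamase FRET substrate. SBE-bla HEK 293T cells had been treated with test compounds for 5 hr at 37 C.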

[19] = molecular target: Progesterone receptor (Homo sapiens) (UniProt P06401); experiment: qHTS assay to identify small molecule antagonists of the progesterone receptor (PR) signaling pathway (AID 1346795; active means well fitted inhibition curve with a large enough effect in the signal ratio in the repeat runs, not every such curve was filed as active; the % refers to the signal ratio)
How it was run: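 Beta-lactamase reporter, HEK293T PR-UAS-bla line; 2% charcoal-stripped FBS; 6 hr pre-incubation, 37C/5% CO2. Compound + R5020 1 nM final, 16 hr. LiveBLAzer B/G FRET substrate, 2 hr RT; fluorescence intensity read.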

[20] = molecular target: Nuclear receptor subfamily 1 group I member 2 (Rattus norvegicus) (UniProt Q9R1A7); experiment: Rat pregnane X receptor (rPXR) activation by small molecules, qHTS assay (AID 1346983); settings: rPXR luciferase reporter cells, One-Glo luminescence, 24 h; max activation: stronger effect = higher value; further: nearly all actives have a fitted effect of over 20% in size
How it was run: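 Luminescent readout (One-Glo luciferase, 30 min room temperature) followed 24 hr compound treatment at 37 C of rPXR cells plated 2,000 per well and preincubated 5hr; qHTS format with compounds delivered in DMSO.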
On the % scale 0 is the no-effect control and ±100 the full control effect.

Chain of Nuclear receptor subfamily 1 group I member 2 (Homo sapiens) (O75469 whole entry, looked up): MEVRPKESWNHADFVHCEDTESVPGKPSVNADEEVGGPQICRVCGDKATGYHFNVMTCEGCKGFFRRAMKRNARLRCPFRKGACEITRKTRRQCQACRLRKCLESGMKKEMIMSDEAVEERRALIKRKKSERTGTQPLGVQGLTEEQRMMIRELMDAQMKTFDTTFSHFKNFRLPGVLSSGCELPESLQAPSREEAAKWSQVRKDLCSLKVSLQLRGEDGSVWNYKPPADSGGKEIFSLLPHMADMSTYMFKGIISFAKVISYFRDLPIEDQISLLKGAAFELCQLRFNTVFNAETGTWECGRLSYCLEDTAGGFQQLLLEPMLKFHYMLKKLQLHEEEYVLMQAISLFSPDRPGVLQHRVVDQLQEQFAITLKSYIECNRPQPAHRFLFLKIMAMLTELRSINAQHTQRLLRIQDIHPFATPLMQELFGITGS
Chain of Thyrotropin-releasing hormone receptor (Homo sapiens) (P34981 whole entry, looked up): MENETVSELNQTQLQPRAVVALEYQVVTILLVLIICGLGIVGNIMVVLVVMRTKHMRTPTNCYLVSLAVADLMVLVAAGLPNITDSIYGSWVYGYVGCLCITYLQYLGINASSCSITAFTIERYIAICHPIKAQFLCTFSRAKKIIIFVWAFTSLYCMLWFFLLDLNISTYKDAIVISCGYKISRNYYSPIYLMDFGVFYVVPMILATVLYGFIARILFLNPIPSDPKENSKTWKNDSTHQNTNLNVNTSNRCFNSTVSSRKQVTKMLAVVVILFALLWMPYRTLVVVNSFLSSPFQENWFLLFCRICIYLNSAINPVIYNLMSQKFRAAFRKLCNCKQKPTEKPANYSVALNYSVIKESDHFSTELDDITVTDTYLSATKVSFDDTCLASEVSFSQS
Chain of Estrogen receptor (Homo sapiens) (P03372 whole entry, looked up): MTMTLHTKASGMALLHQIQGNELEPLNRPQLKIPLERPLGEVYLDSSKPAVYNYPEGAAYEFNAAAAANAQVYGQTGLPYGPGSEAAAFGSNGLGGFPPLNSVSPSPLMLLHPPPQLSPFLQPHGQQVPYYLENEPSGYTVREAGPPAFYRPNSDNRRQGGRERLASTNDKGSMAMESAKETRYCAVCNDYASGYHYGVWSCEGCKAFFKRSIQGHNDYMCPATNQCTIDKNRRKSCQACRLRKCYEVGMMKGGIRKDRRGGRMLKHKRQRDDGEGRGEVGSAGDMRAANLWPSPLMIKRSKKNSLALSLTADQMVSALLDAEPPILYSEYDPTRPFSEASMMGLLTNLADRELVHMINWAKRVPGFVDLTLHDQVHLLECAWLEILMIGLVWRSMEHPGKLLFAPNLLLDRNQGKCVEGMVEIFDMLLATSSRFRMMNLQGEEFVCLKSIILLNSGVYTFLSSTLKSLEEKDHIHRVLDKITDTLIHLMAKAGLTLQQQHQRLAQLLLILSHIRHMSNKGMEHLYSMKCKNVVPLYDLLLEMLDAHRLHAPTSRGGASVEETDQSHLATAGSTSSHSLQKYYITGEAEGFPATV
Chain of Thyrotropin receptor (Homo sapiens) (P16473 whole entry, looked up): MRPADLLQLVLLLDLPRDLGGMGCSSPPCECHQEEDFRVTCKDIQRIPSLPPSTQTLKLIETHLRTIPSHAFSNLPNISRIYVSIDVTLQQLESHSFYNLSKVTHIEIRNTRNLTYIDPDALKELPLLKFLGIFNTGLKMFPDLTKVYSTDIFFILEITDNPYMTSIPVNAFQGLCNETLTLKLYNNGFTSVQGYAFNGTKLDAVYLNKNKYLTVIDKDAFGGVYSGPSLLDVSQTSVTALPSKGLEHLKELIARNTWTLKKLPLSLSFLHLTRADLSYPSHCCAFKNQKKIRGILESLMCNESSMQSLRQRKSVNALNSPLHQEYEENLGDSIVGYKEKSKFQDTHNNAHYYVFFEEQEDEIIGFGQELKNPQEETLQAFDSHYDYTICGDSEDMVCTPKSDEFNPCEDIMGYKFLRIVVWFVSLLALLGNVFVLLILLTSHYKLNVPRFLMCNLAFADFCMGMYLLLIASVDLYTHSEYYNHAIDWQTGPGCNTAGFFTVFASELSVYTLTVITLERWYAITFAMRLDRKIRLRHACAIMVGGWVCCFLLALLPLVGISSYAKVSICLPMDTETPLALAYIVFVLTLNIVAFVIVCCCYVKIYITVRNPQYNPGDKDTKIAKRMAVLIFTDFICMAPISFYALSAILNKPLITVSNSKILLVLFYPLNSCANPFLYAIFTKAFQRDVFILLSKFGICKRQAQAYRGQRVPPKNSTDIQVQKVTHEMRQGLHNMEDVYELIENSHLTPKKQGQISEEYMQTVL
Chain of Progesterone receptor (Homo sapiens) (P06401 whole entry, looked up): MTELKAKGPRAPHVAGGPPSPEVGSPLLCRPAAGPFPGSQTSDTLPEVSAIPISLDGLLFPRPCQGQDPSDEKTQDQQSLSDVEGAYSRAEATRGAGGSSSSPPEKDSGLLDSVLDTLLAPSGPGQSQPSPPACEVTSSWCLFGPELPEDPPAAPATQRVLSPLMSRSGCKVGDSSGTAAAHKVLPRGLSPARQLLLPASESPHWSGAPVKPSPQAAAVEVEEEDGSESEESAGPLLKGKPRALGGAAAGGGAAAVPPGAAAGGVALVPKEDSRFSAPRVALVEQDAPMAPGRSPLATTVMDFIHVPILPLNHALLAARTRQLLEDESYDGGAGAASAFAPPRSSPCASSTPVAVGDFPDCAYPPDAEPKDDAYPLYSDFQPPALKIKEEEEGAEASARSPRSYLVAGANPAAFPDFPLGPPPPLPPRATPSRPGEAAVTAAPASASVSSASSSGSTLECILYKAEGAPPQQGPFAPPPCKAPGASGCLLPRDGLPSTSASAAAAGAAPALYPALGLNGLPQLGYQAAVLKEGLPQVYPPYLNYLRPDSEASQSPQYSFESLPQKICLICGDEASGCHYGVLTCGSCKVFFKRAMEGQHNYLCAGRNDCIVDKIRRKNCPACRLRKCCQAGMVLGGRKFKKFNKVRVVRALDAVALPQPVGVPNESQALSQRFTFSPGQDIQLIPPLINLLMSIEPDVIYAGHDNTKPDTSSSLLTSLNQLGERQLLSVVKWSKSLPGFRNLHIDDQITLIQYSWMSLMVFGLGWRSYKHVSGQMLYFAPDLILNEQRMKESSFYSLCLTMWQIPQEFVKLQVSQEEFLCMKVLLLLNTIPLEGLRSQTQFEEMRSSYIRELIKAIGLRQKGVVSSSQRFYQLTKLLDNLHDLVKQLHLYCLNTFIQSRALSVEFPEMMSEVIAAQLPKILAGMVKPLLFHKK
Chain of Nuclear receptor subfamily 1 group I member 2 (Rattus norvegicus) (Q9R1A7 whole entry, looked up): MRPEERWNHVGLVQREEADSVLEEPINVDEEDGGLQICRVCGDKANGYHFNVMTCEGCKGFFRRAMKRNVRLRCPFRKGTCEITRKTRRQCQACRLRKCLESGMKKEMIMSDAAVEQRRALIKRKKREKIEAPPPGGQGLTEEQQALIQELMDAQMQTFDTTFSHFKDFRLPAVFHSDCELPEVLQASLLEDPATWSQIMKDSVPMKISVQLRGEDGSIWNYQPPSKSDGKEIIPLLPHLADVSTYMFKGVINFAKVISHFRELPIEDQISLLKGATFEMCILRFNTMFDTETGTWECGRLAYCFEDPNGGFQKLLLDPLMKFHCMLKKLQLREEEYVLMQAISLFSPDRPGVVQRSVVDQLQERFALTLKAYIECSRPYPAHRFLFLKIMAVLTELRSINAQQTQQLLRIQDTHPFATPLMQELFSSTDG

CSC(=O)c1cccc2nnsc12
inactive: Potency [1] | outcome [2] | outcome [3] | outcome [4] | Potency [5] | outcome [6] | outcome [7] | outcome [8] | Potency [9] | outcome [10] | outcome [11] | Potency [12] | outcome [13] | outcome [14] | Potency [15]

CCN(CC)CC
inactive: Potency [1] | outcome [2] | outcome [3] | Potency [5] | outcome [6] | Potency [16] | outcome [7] | outcome [17] | outcome [18] | outcome [8] | Potency [9] | outcome [10] | outcome [11] | Potency [12] | outcome [13] | outcome [14] | Potency [15]

CC(=O)SC[C@@H](C)C(=O)N1CCC[C@H]1C(=O)N[C@@H](Cc1ccccc1)C(=O)O
inactive: Potency [1] | outcome [2] | outcome [4] | Potency [5] | Potency [19] | outcome [6] | Potency [16] | outcome [7] | outcome [17] | outcome [18] | outcome [8] | Potency [9] | outcome [10] | outcome [11] | Potency [12] | outcome [13] | outcome [14] | Potency [15]

CCC(C)(C)C
inactive: Potency [1] | outcome [2] | outcome [3] | Potency [5] | Potency [19] | outcome [6] | Potency [16] | outcome [17] | outcome [18] | outcome [8] | Potency [9] | outcome [10] | outcome [11] | Potency [12] | outcome [13] | outcome [14] | Potency [15]

CC(O)CCCCn1c(=O)c2c(ncn2C)n(C)c1=O (configuration not stated)
inactive: Potency [1] | outcome [2] | outcome [3] | outcome [4] | Potency [5] | outcome [6] | Potency [16] | outcome [7] | outcome [17] | outcome [10] | Potency [12] | outcome [13] | outcome [14] | Potency [15] | max activation [20] -1.02%

O=C(O)Cc1c(Cl)ccc(Cl)c1Cl
inactive: Potency [1] | outcome [2] | outcome [3] | Potency [5] | Potency [19] | outcome [6] | Potency [16] | outcome [8] | Potency [9] | outcome [10] | outcome [11] | outcome [13] | outcome [14] | Potency [15]

N#Cc1cc(NC(=O)C(=O)O)c(Cl)c(NC(=O)C(=O)O)c1
inactive: Potency [1] | outcome [2] | outcome [3] | Potency [5] | Potency [19] | outcome [6] | Potency [16] | outcome [17] | outcome [18] | outcome [10] | outcome [11] | Potency [12] | outcome [13] | outcome [14] | Potency [15]

CC(C)(O)c1ccc(C(C)(C)O)cc1
inactive: Potency [1] | outcome [2] | outcome [3] | outcome [4] | Potency [5] | outcome [6] | Potency [16] | outcome [17] | outcome [18] | outcome [10] | outcome [11] | Potency [12] | outcome [13] | outcome [14] | Potency [15]

CNC(C)=O
inactive: Potency [1] | outcome [2] | outcome [3] | Potency [5] | outcome [6] | outcome [7] | outcome [17] | outcome [18] | outcome [8] | Potency [9] | outcome [10] | outcome [11] | Potency [12] | outcome [13] | outcome [14] | Potency [15]
